Screening results deposited in PubChem by National Center for Advancing Translational Sciences (NCATS).
Only some compounds are listed: those with a hit (about 15% of all), similar ones and a draw of the others.
RORg inh: ROR gamma (mouse) transcription inhibition. P51450. Potency, µM (highest dose often 53.6 µM), without a hit: top-dose activity change, negative = inhibition, actives largely listed as inhibitors. Drosophila S2 Gal4-RORgamma UAS-luciferase reporter, 20 h. actives 5.4% (n = 310,000). AID 2551; further: nearly all actives have a fitted effect of over 60% in size
Target sequence (P51450 whole entry, looked up, the tested form may be a part): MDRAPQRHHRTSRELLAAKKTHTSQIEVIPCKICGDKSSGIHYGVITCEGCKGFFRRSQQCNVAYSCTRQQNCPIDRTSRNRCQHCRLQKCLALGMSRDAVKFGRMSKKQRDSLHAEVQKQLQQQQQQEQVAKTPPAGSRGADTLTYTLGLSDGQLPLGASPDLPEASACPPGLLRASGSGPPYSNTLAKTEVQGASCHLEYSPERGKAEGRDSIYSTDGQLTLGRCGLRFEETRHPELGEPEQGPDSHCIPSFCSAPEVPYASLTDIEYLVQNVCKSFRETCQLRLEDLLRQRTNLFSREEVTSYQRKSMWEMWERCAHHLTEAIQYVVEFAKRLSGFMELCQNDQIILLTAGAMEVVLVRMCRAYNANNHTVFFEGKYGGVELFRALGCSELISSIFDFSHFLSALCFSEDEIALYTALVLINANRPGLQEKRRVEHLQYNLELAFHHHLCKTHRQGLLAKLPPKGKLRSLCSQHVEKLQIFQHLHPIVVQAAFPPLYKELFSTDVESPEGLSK
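Stably transfected Drosophila Schneider cells are the test system, with ROR gamma fused to Gal4 and luciferase under UAS control; luminescence is read after 20 hr of 700 uM copper sulfate induction at ambient temperature.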
VP16 counter: Gal4-VP16 reporter inhibition counter-screen; Drosophila S2 Gal4-VP16 UAS-luciferase, luminescence, 20 h; Potency, µM (top dose mostly 53.6 µM), for inactives: at the highest dose activity, negative = inhibition, most hits filed as inhibitors; actives 3.5% (n = 310,000); AID 2546;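 further: Gal4-VP16 expression switched on by copper sulfate through the metallothionein promoter; nearly all actives have a fitted effect of over 50% in size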
ELG1 DNA repair: inhibitors of ELG1-dependent DNA repair in HEK293T cells | HEK293T ELG1-luciferase reporter, luminescence, 16 h; DNA damage induced by 5-fluorouridine | Potency, µM (highest dose often 46.1 µM), for inactives: at the highest dose activity change, negative = inhibition, usual class: inhibitors | actives 2.3% (n = 330,000); further: nearly all actives have a fitted effect of over 55% in size
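Reporter activity after DNA damage by 5-fluorouridine is monitored. Compound-treated cells incubate 16 hr at 37 °C, then ONE-Glo is added for 30 min before luminescence reading.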
ALOX12 inh: inhibitors of human 12S-lipoxygenase ALOX12; Potency, µM (series often up to 108 µM), for the others: top-dose activity change, negative = inhibition, actives largely listed as inhibitors; actives 1.1% (n = 580,000); purified 12hLO, xylenol orange hydroperoxide absorbance; AID 1671190; P18054
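Purified human 12hLO at 150 nM in 25 mM Hepes, 0.01% Triton X-100, pH 7.0, preincubated 15 min at room temperature with compound. Reaction started with 40 uM arachidonic acid, 30 min at room temperature. Hydroperoxide measured by Fe-xylenol orange, 573/405 nm absorbance ratio.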
DT40 TDP1 no CPT: qHTS for Inhibitors of human tyrosyl-DNA phosphodiesterase 1 (TDP1): qHTS in cells in absence of CPT. DT40 Tdp1-/- hTDP1 cells, no CPT, ATP luminescence, 48 h. Potency, µM (doses to about 46.2 µM), for the others: at the highest dose activity change, negative = growth inhibition, usual class: inhibitors. actives 15% (n = 420,000). AID 686978, 2013; further: nearly all actives have a fitted effect of over 55% in size
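Chicken DT40 Tdp1-/- cells stably complemented with human TDP1 were seeded at 400 cells/well with DMSO in place of 20 nM camptothecin. After compound pinning, cells grew at least 48 hr at 37 °C; viability read by CellTiter-Glo luminescence.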
DT40 TDP1 CPT: growth inhibition of DT40 Tdp1-/-;hTDP1 cells with camptothecin (screen for TDP1 inhibitors); Potency, µM (highest dose often 46.2 µM), for the others: at the top dose activity change, negative = growth inhibition, usual class: inhibitors; actives 12% (n = 420,000); chicken DT40 Tdp1-/-;hTDP1 cells + 20 nM CPT, ATP luminescence, 48 h; AID 686979; further: nearly all actives have a fitted effect of over 55% in size
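Chicken DT40 Tdp1-/- cells complemented with human TDP1, 400 cells/well, exposed to compounds plus 20 nM camptothecin for at least 48 h at 37 C; viability read as ATP content by CellTiter-Glo luminescence.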
* = called active by the depositor; ? = inconclusive; · = not tested or not shown; [ ] = remark or other dose. The call rests on the fitted dose curve; in most records, active means well fitted curve in the direction sought with a large enough effect; inconclusive means small, poorly fitted or top-dose-only effect, or another doubt; inactive means no such curve, though single readings can be large; an effect the other way counts as inactive or inconclusive. On the % scale 0 is the no-effect control and ±100 the full control effect; potency means the concentration at half of the fitted maximal effect.

SMILES	RORg inh	VP16 counter	ELG1 DNA repair	ALOX12 inh	DT40 TDP1 no CPT	DT40 TDP1 CPT
Cc1cccc(Nc2nc(-c3ccc([N+](=O)[O-])cc3)cs2)c1	·	·	·	-23.4%	·	·
O=c1cc(CSc2n[nH]c(-c3ccccc3)n2)[nH]c2ccccc12	·	·	·	-25.9%	25.9µM*	25.9µM*
CC(/C=C/c1ccccc1)=N\Nc1nc2c(c(=O)[nH]c(=O)n2C)n1CCO	-7.4%	-4.1%	7.7%	·	-16.0%	-10.7%
CC(C)CC(N)c1csc(Nc2ncccn2)n1 (centres undefined)	·	·	·	24.6%	6.51µM*	9.2µM*
Cn1c(SCC(=O)Nc2ccccc2-c2ccccc2)nnc1-c1ccco1	9.1%	1.2%	-6.8%	8.8%	-9.4%	?
CCCCn1nnnc1C(c1cc2ccccc2o1)N(C)CCc1ccccc1 (centres undefined)	·	·	·	0.8%	20.6µM*	?
CCOc1ccc2nc(N3CCC(C(=O)Nc4nnc(CC)s4)CC3)sc2c1	-4.5%	-10.5%	?	5.8%	-1.2%	-25.8%
C[C@H](CO)N1C[C@H](C)[C@@H](CN(C)C(=O)Nc2ccc3c(c2)OCO3)Oc2c(NC(=O)Nc3ccc4c(c3)OCO4)cccc2C1=O	·	·	?	-0.6%	23.1µM*	16.4µM*
Cc1cccc(CCNC(=O)CN(c2ccc(C(C)C)cc2)S(=O)(=O)c2c(C)nn(C)c2C)c1	·	·	·	-2.8%	16.4µM*	?
Cc1ccc(Nc2c(-c3ccccn3)nc3ccc(C)cn23)cc1	12.6µM*	?	?	-0.4%	7.31µM*	3.26µM*
NCc1ccc(COCC(F)(F)F)cc1	·	·	·	12.6%	·	·
COCOCCn1cc(CN2CCS(=O)(=O)N(Cc3ccc(-c4ccc(OC)c(OC)c4)cc3)C(CC(C)C)C2=O)nn1 (centres undefined)	·	·	·	?	18.4µM*	20.6µM*
CCCCCCOC(=O)C(C#N)c1nc2ccccc2nc1N1CCN(CC)CC1 (centres undefined)	10µM*	?	-26.2%	?	20.6µM*	?
COC(=O)/C=C/C(=O)Nc1cccc(C(F)(F)F)c1	?	-5.8%	-12.2%	-15.2%	14.6µM*	9.2µM*
CN(Cc1ccc(OCC(O)CN2CCCCC2)cc1)Cc1ccnc2ccccc12 (centres undefined)	7.08µM*	6.31µM*	-19.9%	1.5%	4.61µM*	9.2µM*
Cc1ccn2c(=O)c(NC(=O)c3cccc([N+](=O)[O-])c3C)c(C)nc2c1	·	·	·	-26.3%	18.4µM*	14.6µM*
CC(=O)N1N=C(c2ccc(C)cc2)OC1c1ccc(Br)cc1 (centres undefined)	17.0%	-5.4%	4.1%	?	-29.0%	4.8%
CCOc1cc2cc(C(=O)c3ccccc3O)cnc2cc1OC	·	·	·	8.91µM*	·	·
CC(C)c1ccc(C(=O)N2CCCCC2c2cc(C(=O)Nc3ccncc3)no2)cc1 (centres undefined)	·	·	·	13.9%	16.4µM*	16.4µM*
Cc1cccc(-c2sc(Nc3ccccc3)n[n+]2-c2ccc(F)cc2)c1	-26.0%	-5.7%	-8.2%	?	9.2µM*	7.31µM*
CCOc1cc2[nH]c(=S)n(CCOC)c(=O)c2cc1OCC	2.82µM*	8.91µM*	2.9%	-14.0%	-14.2%	-3.2%
CCN(C[C@H]1N[C@@](Cc2ccccc2)(C(=O)OC)[C@H]2C(=O)N(Cc3ccccc3)C(=O)[C@@H]12)S(=O)(=O)c1ccc(-c2ccccc2)cc1	·	·	0.6%	12.4%	-12.2%	-13.9%
O=C(C1CCN(S(=O)(=O)c2cccc3cccnc23)CC1)N1CCn2c1nc1ccccc12	-0.2%	-4.1%	23.1µM*	20.0%	?	?
N#Cc1cccc(NC(=O)N2CCCC3(CCN(C(=O)c4cccc(F)c4)CC3)C2)c1	-17.1%	-10.9%	·	-0.4%[57.4 µM]	?	-11.9%
Cc1ccc(C(=O)NC(=S)NNC(=O)CCN2CCOCC2)cc1	11.2µM*	-12.5%	?	-19.3%	?	?
SMILES	RORg inh	VP16 counter	ELG1 DNA repair	ALOX12 inh	DT40 TDP1 no CPT	DT40 TDP1 CPT
CCCCSc1nnc2c(n1)OC(c1ccc(Br)s1)Nc1ccccc1-2 (centres undefined)	·	·	·	?	18.4µM*	?
COc1ccccc1N1CCN([C@@H]2[C@H](O)[C@H](CO)O[C@@H]2CN(C)C)CC1	·	·	·	-20.3%	·	·
O=C(Nc1ccc(Br)cc1)c1cccc(N2C(=O)CCC2=O)c1	?	7.7%	0.0%	1.1%	-14.6%	0.2%
O=C(c1ccoc1)N1CC[C@@H]2[C@@H](CCC(=O)N2CCc2cnc[nH]2)C1	·	·	·	13.3%	·	·
COc1cccc(-c2ccc(C3=CC(=O)CC(C)(C)C3=O)cc2)c1OC	·	·	·	?	20.6µM*	?
Cc1nn(-c2ccccc2)c(Cl)c1/C=N/NC(=O)c1ccccc1F	-9.2%	7.9%	?	4.8%	?	-25.1%
Cc1[nH]c2ccccc2c1C1=CC(=O)C=CC1=O	·	·	·	?	1.84µM*	1.64µM*
O=C(c1ccccc1OCC1CCCN(Cc2cccs2)C1)N1CCCC1 (centres undefined)	·	·	·	-2.3%	·	·
Cc1ccc(Cl)cc1NC(=O)N1CCCC(Cn2cnc3cccnc32)C1 (centres undefined)	·	·	·	27.5%	·	·
COc1ccc(-c2csc3ncn(-c4ccccc4OC)c(=O)c23)cc1OC	0.0%	3.2%[10 µM]	?	5.5%	23.1µM*	?
CCc1noc([C@@H]2CC(F)(F)CN2C(=O)c2ccco2)n1	·	·	·	-2.1%	·	·
CC(C)Oc1ccc(S(=O)(=O)N2CCOCC2)cc1NC(=O)C(C)Oc1ccc(F)cc1 (centres undefined)	·	·	?	-0.7%	?	?
CCOc1cc(C(=O)N2CCN(C(=O)OC(C)(C)C)CC2)ccc1OC	·	·	·	8.6%	·	·
COc1ccc(C)cc1-n1ccnc1SCC(=O)Nc1nccs1	·	·	·	-12.1%	·	·
COc1ccc(NC(=O)Nc2nnc(-c3ccncc3)s2)cc1	?	-8.8%	?	-18.3%	23.1µM*	23.1µM*
CCCCN(C)CCC(=O)Nc1ccc(OC)cc1OC	?	1.7%	3.9%	0.0%	-4.6%	-17.0%
O=C(c1ccco1)N1CCN(Cc2nc3ccc([N+](=O)[O-])cc3c(=O)n2-c2ccccc2F)CC1	2.3%	-15.5%	23.1µM*	12.9%	8.2µM*	?
Nc1nc(=S)c2[nH]c(=S)[nH]c2[nH]1	·	·	·	7.94µM*	-27.1%	-13.6%
COc1ccc(C(=O)n2nc(-c3ccco3)nc2SC)cc1OC	-8.6%	5.2%	0.5%	-4.8%	?	?
CCCCOCCCNC(=O)Cn1cnc2c1c(=O)n(C)c(=O)n2C	·	·	·	-14.0%	·	·
Cc1cccc(Cn2c(=O)n(-c3cc(C)cc(C)c3)c(=O)c3oc4ccccc4c32)c1	·	·	·	0.0%	11.6µM*	8.2µM*
